Our source for the side scatter shift values is PubChem BioAssay AID1069 (NMMLSC, 2008).

The test can be described thus: activators of LNCaP cell differentiation, retest, confirmation, side scatter shift, flow cytometry (AID 1069).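 Note: LNCaP human prostate cancer cells in low-serum medium with charcoal-stripped FBS; percent of cells with raised granularity gated so DMSO controls show 10%.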 The conditions noted are these: 4 d, stronger effect = higher value.

Calls of active or inactive are those of the source.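 Rule for the calls: active = high combined rank on largest and smallest cell-count-weighted shift across three tests, rank score above 45, floors 50 and 25 (some results past the limit were not filed as active); inactive = the rest.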

As to `CCc1cc(C)cc(OCCNC(=O)c2ncn[nH]2)c1`, the side scatter shift is 3.5% (inactive) (at 100 µM) and 0% (side scatter shift, at 10 µM).

For the compound `COc1ccc(C(CC(=O)O)NC(=O)Cc2ccccc2)cc1` (configuration not stated), the side scatter shift by setting is: (at 100 µM) 2.7% (inactive); (side scatter shift, at 10 µM) 3.1%.

For `COc1ccc2cc3c(N)nn(C(=O)Cc4ccccc4OC)c3nc2c1`, the side scatter shift reads like this: (at 100 µM) 20% (inactive); (side scatter shift, at 10 µM) 8.05%.

On to `Cc1cc(=O)n2nc(N3CCCC(C(=O)NCCCN4CCc5ccccc5C4)C3)sc2n1` (configuration not stated), for which the side scatter shift is 17.4% (inactive) (at 100 µM) and 9.3% (side scatter shift, at 10 µM).

In the case of `COc1ccc(-c2oc3ncn(CCN4CCOCC4)c(=N)c3c2-c2ccc(OC)cc2)cc1`, the side scatter shift was 42.3% (inactive) (at 100 µM) and 19.7% (side scatter shift, at 10 µM).

For `COc1ccc(N2CCN(CCCNC(=O)CN3CCN(Cc4ccccc4C)C3=O)CC2)cc1`, the side scatter shift runs as follows: (at 100 µM) 15.8% (inactive); (side scatter shift, at 10 µM) 16.6%.

For the compound `O=C(c1ccccc1)c1ccc(N2CCNCC2)cc1`, the side scatter shift was 63% (active) (at 100 µM) and 7.95% (side scatter shift, at 10 µM).

`Cc1oc(-c2cccc(Cl)c2)nc1CN1CCC(C(=O)NCC2CCCO2)CC1` (configuration not stated): the side scatter shift runs as follows: (at 100 µM) 33.9% (inactive); (side scatter shift, at 10 µM) 8.8%.

For the compound `COc1ccc(CCn2c(=N)c(C(=O)NCc3ccco3)cc3c(=O)n4ccccc4nc32)cc1`, the side scatter shift (at 100 µM) is 59.4% (inactive) and the side scatter shift (side scatter shift, at 10 µM) is 4.85%.

On to `COC(=O)CN1CCN(C(=O)c2ccc(F)cc2)c2ccccc2C1`, for which the side scatter shift is 12.5% (inactive) (at 100 µM) and 3.1% (side scatter shift, at 10 µM).

As to `CCOC(=O)c1c(-c2ccc(C)o2)csc1NC(=O)CN1CCN(CC)CC1`, the side scatter shift by setting is: (at 100 µM) 22.2% (inactive); (side scatter shift, at 10 µM) 8.3%.

Consider `CCOC(=O)c1ccc(-c2n[nH]c(=O)c3ccccc23)cc1`, for which the side scatter shift (at 100 µM) was 10.7% (inactive) and the side scatter shift (side scatter shift, at 10 µM) turned out to be 3.3%.

Regarding `Cn1nc(-c2ccc(Cl)cc2)c2cc(C(=O)NCCCN3CCCC3)sc21`, the side scatter shift runs as follows: (at 100 µM) 31.6% (active); (side scatter shift, at 10 µM) 66.5%.

As to `CCN1CCN(c2cc(C)c3cc(NC(=O)c4ccc(Br)o4)ccc3n2)CC1`, the side scatter shift was 2.8% (active) (at 100 µM) and 32.8% (side scatter shift, at 10 µM).

Regarding `COc1cc2nc(N3CCN(C(=O)C4COc5ccccc5O4)CC3)nc(N)c2cc1OC` (configuration not stated), the side scatter shift by setting is: (at 100 µM) 0% (active); (side scatter shift, at 10 µM) 55.2%.

In the case of `C=CCn1c(=N)n(CC(O)COc2ccc(OC)cc2)c2ccccc21` (configuration not stated), the side scatter shift is, setting by setting: (at 100 µM) 18.9% (inactive); (side scatter shift, at 10 µM) 10.9%.

As for `Cc1oc(-c2ccc(Cl)cc2)nc1CN1CCCC(C(=O)NCc2ccccn2)C1` (configuration not stated), the side scatter shift is 26.5% (inactive) (at 100 µM) and 6.45% (side scatter shift, at 10 µM).

`Cc1ccc(Cn2ccc(NC(=O)c3cc(-c4ccc(Br)cc4)on3)n2)cc1`: the side scatter shift runs as follows: (at 100 µM) 23% (inactive); (side scatter shift, at 10 µM) 10.6%.

Take `O=C(CCCCCn1c(=O)[nH]c2ccccc2c1=O)NCCCN1CCN(c2ccccc2F)CC1`: the side scatter shift is, setting by setting: (at 100 µM) 27.8% (inactive); (side scatter shift, at 10 µM) 3%.

As for `CC(C)(C)OC(=O)N1CCC(C(=O)N2CCCCCC2)CC1`, the side scatter shift is, setting by setting: (at 100 µM) 16.1% (inactive); (side scatter shift, at 10 µM) 7.5%.

As for `CCOC(=O)N1CCN(S(=O)(=O)c2ccc(C(=O)Nc3nc4ccccc4s3)cc2)CC1`, the side scatter shift reads like this: (at 100 µM) 11.7% (inactive); (side scatter shift, at 10 µM) 5.15%.

`COc1ccc(Nc2nc(N3CCCC3)c3ccccc3n2)cc1`: the side scatter shift reads like this: (at 100 µM) 14% (inactive); (side scatter shift, at 10 µM) 21.6%.

In the case of `CCc1ncc(C(O)c2cccc(OC)c2OC)n1C` (configuration not stated), the side scatter shift is 1.4% (inactive) (at 100 µM) and 5.25% (side scatter shift, at 10 µM).

Take `COc1ccc(CCNC(=O)C2CCN(Cc3nc(-c4ccccc4C)oc3C)CC2)cc1OC`: the side scatter shift (at 100 µM) is 0% (inactive) and the side scatter shift (side scatter shift, at 10 µM) is 20%.

With `CCOc1ccc(NC(=O)COc2nsnc2N2CCCCC2)cc1`, the side scatter shift is 8.7% (inactive) (at 100 µM) and 6.35% (side scatter shift, at 10 µM).

In the case of `Cc1nnc(NCc2n[nH]c(=O)c3ccccc23)c2ccccc12`, the side scatter shift was 46.8% (inactive) (at 100 µM) and 6.5% (side scatter shift, at 10 µM).

For `Cc1cc(C)n2nnnc2c1C#N`, the side scatter shift runs as follows: (at 100 µM) 3.9% (inactive); (side scatter shift, at 10 µM) 6.4%.

Consider `Cc1oc(-c2ccc(Cl)cc2)nc1CN1CCCC(C(=O)NCc2ccco2)C1` (configuration not stated), for which the side scatter shift by setting is: (at 100 µM) 22.2% (inactive); (side scatter shift, at 10 µM) 12.7%.

Take `COc1cccc(-c2cc(C(=O)N3CCN(C(c4ccccc4)c4ccccc4)CC3)no2)c1`: the side scatter shift is 9.8% (inactive) (at 100 µM) and 2.7% (side scatter shift, at 10 µM).

With `CN(CC(=O)Nc1ccc2c(c1)OCCO2)S(=O)(=O)c1cccc2cccnc12`, the side scatter shift is, setting by setting: (at 100 µM) 16.8% (inactive); (side scatter shift, at 10 µM) 3.95%.

In the case of `CCc1ccc(-c2nc(CN3CCC(C(=O)N4CCN(c5ccccn5)CC4)CC3)c(C)o2)cc1`, the side scatter shift by setting is: (at 100 µM) 30% (inactive); (side scatter shift, at 10 µM) 32.4%.

In the case of `Cc1oc(-c2ccccc2F)nc1CN1CCC(C(=O)NCc2ccco2)CC1`, the side scatter shift was 23.3% (inactive) (at 100 µM) and 3% (side scatter shift, at 10 µM).

`Cn1nc(-c2ccc(Cl)cc2)c2cc(C(=O)NCCN3CCOCC3)sc21`: the side scatter shift by setting is: (at 100 µM) 30% (inactive); (side scatter shift, at 10 µM) 5.2%.

As for `Cc1sc(CO)c(Sc2ccccc2)c1C(=O)O`, the side scatter shift reads like this: (at 100 µM) 3.4% (inactive); (side scatter shift, at 10 µM) 2.85%.

Take `Cc1ccc(CN2CCSc3ccc(C(=O)N4CCN(c5ncccn5)CC4)cc32)cc1`: the side scatter shift (at 100 µM) is 18.6% (inactive) and the side scatter shift (side scatter shift, at 10 µM) was determined as 7.2%.

Consider `CCOc1nc(-c2ccccc2O)nc2ccccc12`, for which the side scatter shift (at 100 µM) was 13.5% (inactive) and the side scatter shift (side scatter shift, at 10 µM) was 8.8%.

Regarding `CCn1c(=O)cc(OCC(=O)O)c2ccccc21`, the side scatter shift is, setting by setting: (at 100 µM) 31.8% (inactive); (side scatter shift, at 10 µM) 6.7%.

Turning to `CCOC(=O)c1ccc(NC(=O)Nc2ccc3c4c(cccc24)C(=O)N3CC)cc1`, the side scatter shift reads like this: (at 100 µM) 34.3% (inactive); (side scatter shift, at 10 µM) 8.75%.

As to `Cc1oc(-c2ccccc2F)nc1CN1CCC(C(=O)NCc2cccs2)CC1`, the side scatter shift runs as follows: (at 100 µM) 39.3% (inactive); (side scatter shift, at 10 µM) 6.3%.

For `O=C(CCNC(=O)Cn1ccc2ccccc2c1=O)NCCCN1CCN(c2ccc(F)cc2)CC1`, the side scatter shift is, setting by setting: (at 100 µM) 21.8% (inactive); (side scatter shift, at 10 µM) 7.25%.

For the compound `O=C(NCCCN1CCN(c2ccccc2F)CC1)C1CCC(=O)N1C1CCCC1` (configuration not stated), the side scatter shift was 5% (inactive) (at 100 µM) and 2.35% (side scatter shift, at 10 µM).
